Assay results from ChEMBL document CHEMBL1961873, “Compounds: GSK PKIS; Assays: Nanosyn kinase panel” (2012).

target: Serine/threonine-protein kinase PLK1 (Homo sapiens) (UniProt P53350); details: at 0.1 µM
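Also: reported values are mean PLK1 inhibition, measured as part of the GSK PKIS profiling set.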

Sequence of Serine/threonine-protein kinase PLK1 (Homo sapiens) (P53350 whole entry): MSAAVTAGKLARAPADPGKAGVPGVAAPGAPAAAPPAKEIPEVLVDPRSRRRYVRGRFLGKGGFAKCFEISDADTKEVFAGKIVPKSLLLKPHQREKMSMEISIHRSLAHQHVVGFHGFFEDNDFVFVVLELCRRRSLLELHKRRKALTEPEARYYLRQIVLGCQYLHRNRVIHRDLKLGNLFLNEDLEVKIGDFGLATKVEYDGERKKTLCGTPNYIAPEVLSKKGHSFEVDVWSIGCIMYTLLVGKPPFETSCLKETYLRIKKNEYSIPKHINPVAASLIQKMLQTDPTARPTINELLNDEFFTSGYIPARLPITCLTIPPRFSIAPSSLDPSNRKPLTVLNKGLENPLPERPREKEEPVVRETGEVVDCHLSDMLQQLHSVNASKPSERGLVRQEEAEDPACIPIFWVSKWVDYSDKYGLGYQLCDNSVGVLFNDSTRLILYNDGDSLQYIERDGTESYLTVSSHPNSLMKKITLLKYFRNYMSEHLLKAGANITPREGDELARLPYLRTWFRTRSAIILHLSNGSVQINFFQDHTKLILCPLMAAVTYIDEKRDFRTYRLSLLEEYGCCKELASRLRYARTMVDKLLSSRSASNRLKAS

Row | Compound | inhibition
1 | CCn1c(-c2nonc2N)nc2c(C#CC(C)(C)O)nc(OCCNC)cc21 | 6.83%
2 | COC(=O)Nc1nc2cc(Oc3ccc(NC(=O)Nc4cccc(Br)c4)cc3)ccc2[nH]1 | 6.02%
3 | Nc1nccc(-c2c(-c3ccc(F)cc3)nn3cc(C(F)(F)F)ccc23)n1 | 2.53%
4 | CN(C)CCCn1c(-c2nonc2N)nc2cnccc21 | 3.73%
5 | COc1cc(Nc2nccc(-c3cnn4ncccc34)n2)cc(OC)c1 | 6.63%
6 | C[C@@H](Oc1cc(-n2cnc3ccc(OC[C@@H](O)CO)cc32)sc1C(N)=O)c1ccccc1Cl | 92.2%
7 | N#Cc1cccc(Nc2nccc(-c3cnn4ncccc34)n2)c1 | 3.24%
8 | COc1cc(/C=N/Nc2ncnc3c2cnn3C(C)C)ccc1O | 3.79%
9 | Nc1ccc(C#Cc2cncnc2Nc2ccc(OCc3cccc(F)c3)c(Cl)c2)cc1 | 0.94%
10 | Cc1ccc2c(c1)/C(=N/Nc1ccc(S(N)(=O)=O)cc1)C(=O)N2 | 0.67%
11 | NC(=O)c1cccc(Nc2nccc(Nc3cccc(F)c3)n2)c1 | 2.05%
12 | NS(=O)(=O)c1ccc(NC=C2C(=O)Nc3ccc4ncsc4c32)cc1 | 4.42%
13 | Cc1ccc2c(-c3ccnc(Nc4cccc(C(F)(F)F)c4)n3)c(-c3ccccc3)nn2n1 | 7.39%
14 | NS(=O)(=O)c1ccc(N/N=C2\C(=O)Nc3ccc(Cl)cc32)cc1 | 1.63%
15 | COC(=O)c1cncc(/C=C/c2c(C)cc(O)cc2C)c1 | 1.89%
16 | COc1cccc(-n2ncc3c(N/N=C/c4ccc(S(C)(=O)=O)cc4)ncnc32)c1 | 1.67%
17 | CN(C)C(=O)O[C@H]1CN[C@H](C#Cc2cc3ncnc(Nc4ccc(OCc5cccc(F)c5)c(Cl)c4)c3s2)C1 | 2.9%

Row | Compound | inhibition
18 | Cc1cc(Cl)cc2c1NC(=O)C2=NNc1ccc(S(N)(=O)=O)cc1 | 6.15%
19 | Cc1ccc(C(=O)NC2CC2)cc1-c1ccc2[nH]ncc2c1 | -2.55%
20 | O=C(Nc1ccc(Oc2ccc3[nH]c(NC(=O)c4ccco4)nc3c2)cc1)Nc1cc(C(F)(F)F)ccc1F | 0.92%
21 | NS(=O)(=O)c1ccc(-c2cc3ccncc3cc2OCc2ccccc2)cc1 | 2.8%
22 | Cc1cc(O)cc(C)c1/C=C/c1cncc(C(=O)N(C)C)c1 | 5.15%
23 | CN(c1ccc(NC(=O)Nc2ccc(OC(F)(F)F)cc2)cc1)c1ccnc(Nc2cccc(S(N)(=O)=O)c2)n1 | 2.14%
24 | Cc1ccc(O)cc1Nc1ccnc2ccc(S(C)(=O)=O)cc12 | 4.22%
25 | Cc1cc(-c2ccccn2)cc(C)c1/C=C/c1cncc(-c2nn[nH]n2)c1 | 5.02%
26 | O=C1Nc2ccccc2/C1=C/Nc1ccc2[nH]c(=O)[nH]c2c1 | 5.67%
27 | ON=C1CCc2cc(-c3nc(C4CCNCC4)[nH]c3-c3ccncc3)ccc21 | 1.85%
28 | C[C@@H](Oc1cc(-n2cnc3ccc(OCC4CCN(C)CC4)cc32)sc1C(N)=O)c1ccccc1C(F)(F)F | 91.6%
29 | Cc1nc(-c2ccccc2)n2nc(NCCCN3CCOCC3)ncc12 | 3.18%
30 | [O-][S+]1CCN(Cc2ccc(-c3ccc4ncnc(Nc5ccc(OCc6ccccc6)c(Cl)c5)c4c3)o2)CC1 | 3.9%
31 | Oc1cccc(-c2nc(-c3ccccc3)[nH]c2-c2ccncc2)c1 | 4.15%
32 | Nc1nccc(-c2c(-c3ccc(F)cc3)ncn2CCCN2CCOCC2)n1 | 2.14%
33 | Cc1ccc(Nc2ccnc(Nc3cccc(C(N)=O)c3)n2)cc1O | 3.22%
